Most compounds without a hit are left out; they make up all but 3% or so of the library.
ALOX12 inh – Primary qHTS assay for inhibitors of human arachidonate 12S-lipoxygenase (ALOX12): Round 2. Polyunsaturated fatty acid lipoxygenase ALOX12 (Homo sapiens), P18054. purified 12hLO, xylenol orange hydroperoxide absorbance. Potency, µM (doses to about 108 µM), for the others: top-dose activity change, negative = inhibition, hits mostly inhibitors. 1.1% of 580,000 active
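Hydroperoxide product was detected by ferrous iron/xylenol orange as the 573 to 405 nm absorbance ratio. Arachidonic acid at 40 uM (final) was turned over for 30 min at room temperature by 150 nM human 12hLO, pH 7.0 Hepes buffer, after 15 min compound preincubation.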
PLK1 PBD inh – qHTS for Inhibitors of PLK1-PDB (polo-like kinase 1 - polo-box domain): Primary Screen; Serine/threonine-protein kinase PLK1 (Homo sapiens), P53350; Plk1 PBD binding of FITC phosphopeptide, fluorescence polarization; Potency, µM, inactives show max response, negative = inhibition, usual class: inhibitors; 2.8% of 360,000 active; AID 720504, 2013; further: series mostly up to about 57 µM; nearly all actives have a fitted effect of over 65% in size
Target sequence (P53350 whole entry, looked up, the tested form may be a part): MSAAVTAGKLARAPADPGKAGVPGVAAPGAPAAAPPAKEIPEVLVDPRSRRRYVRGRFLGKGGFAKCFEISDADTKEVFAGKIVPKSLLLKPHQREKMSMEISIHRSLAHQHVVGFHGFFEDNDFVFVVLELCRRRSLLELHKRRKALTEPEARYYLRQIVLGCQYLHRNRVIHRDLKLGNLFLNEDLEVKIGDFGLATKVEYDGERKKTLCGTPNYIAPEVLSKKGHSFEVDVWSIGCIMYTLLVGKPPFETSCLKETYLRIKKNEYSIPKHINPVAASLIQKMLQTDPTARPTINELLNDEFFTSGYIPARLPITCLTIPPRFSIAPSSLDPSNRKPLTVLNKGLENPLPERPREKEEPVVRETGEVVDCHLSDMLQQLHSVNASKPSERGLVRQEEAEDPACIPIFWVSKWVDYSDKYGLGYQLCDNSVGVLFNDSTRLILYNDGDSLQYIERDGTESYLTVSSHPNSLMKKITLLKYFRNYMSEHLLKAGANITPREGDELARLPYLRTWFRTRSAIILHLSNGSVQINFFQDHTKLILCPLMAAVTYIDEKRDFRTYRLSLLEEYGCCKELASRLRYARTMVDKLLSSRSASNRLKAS
VDR inh – Inhibitors of the vitamin D receptor (VDR): qHTS. VDR-SRC2-3 peptide fluorescence polarization, 2 h. 0.93% of 400,000 active. Potency, µM, inactives show max response, negative = inhibition, usual class: inhibitors
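FP read-out; VDR + SRC2-3 coactivator peptide; 23 nl compound by pintool; 2 h RT incubation; reagents held at 4 deg C, protected from light.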
GCN5L2 inh – qHTS Assay for Inhibitors of GCN5L2; GCN5L2 HAT assay, ThioGlo1 CoA-SH fluorescence; Histone acetyltransferase KAT2A (Homo sapiens), Q92830; 0.21% of 390,000 active; AID 504327, 2011; Potency, µM (highest dose often 58.9 µM), inactives show at the highest dose activity change, negative = inhibition, usual class: inhibitors
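ThioGlo1-coupled HAT assay: 20nM GCN5L2, 70uM acetyl-CoA, 75uM H3(1-25) peptide, pH 7.5. Fluorescence read at 340/540nm at start and after 20 min at room temperature.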
* marks the source's active call; other numbers are inactive results; ! = repeats disagree; [ ] = remark or other dose. The call rests on the fitted dose curve; in most records, active means well fitted curve in the direction sought with a large enough effect; inconclusive means small, poorly fitted or top-dose-only effect, or another doubt; inactive means no such curve, though single readings can be large; an effect the other way counts as inactive or inconclusive. On the % scale 0 is the no-effect control and ±100 the full control effect; potency means the concentration at half of the fitted maximal effect.

Cn1c(CO)c(-c2ccccc2)c2cc([N+](=O)[O-])ccc21 was read as ALOX12 inh 24.3%, PLK1 PBD inh -4.2%, VDR inh 14.6% and GCN5L2 inh 0.8%.
Cc1c(C(=O)NC(c2ccccc2)c2nccn2C)oc2ccc(F)cc12 (stereo unspecified) was read as ALOX12 inh 9.2%.
For Cc1cc(C)cc(NC(=S)N(Cc2ccc(Br)cc2)Cc2ccc(C(=O)O)cc2)c1 the results were ALOX12 inh 28.2µM*, PLK1 PBD inh inconclusive, VDR inh -12.3% and GCN5L2 inh inconclusive.
For O=S(=O)(O)c1cccc2cccc(Nc3ccccc3)c12 the results were ALOX12 inh 39.8µM*, PLK1 PBD inh 15µM* and VDR inh inconclusive.
Screening COc1ccc(/C=C/c2cc(C(=O)O)c3ccccc3n2)cc1OC returned ALOX12 inh 17.8µM*.
CC(C)(C)c1ccc(S(=O)(=O)/C=C/C#N)cc1 was read as VDR inh 6.31µM* and GCN5L2 inh inconclusive.
Screening O=C(NCc1ccccn1)C1CCCN(C(=O)c2cccc(C(F)(F)F)c2)C1 (stereo unspecified) returned ALOX12 inh 43.6%.
For Cc1c(N(C)S(=O)(=O)c2cccc(C(=O)NC(C)C)c2)c(=O)n(-c2ccccc2)n1C the results were ALOX12 inh inconclusive, PLK1 PBD inh 29.9µM*, VDR inh 79.4µM* and GCN5L2 inh 1.2%.
`CCNC(=O)COC(=O)c1cc(-c2ccc(F)cc2)nc2ccccc12` gave ALOX12 inh -3.9%.
CNc1ccc(Br)cc(C(=O)/C=C/c2ccc(OC)cc2)c1=O was read as ALOX12 inh 31.6µM*, PLK1 PBD inh inconclusive, VDR inh inconclusive and GCN5L2 inh -9.0%.
For c1coc(-c2cnc3ccccc3n2)c1 the results were ALOX12 inh 39.8µM* and PLK1 PBD inh -16.9%.
Screening CCN(CC)c1nc2ccccc2nc1C(C#N)C(=O)NCCc1ccccc1 (stereo unspecified) returned ALOX12 inh 0.0%, PLK1 PBD inh 13.4µM*, VDR inh -16.2% and GCN5L2 inh -3.6%.
Screening COc1ccccc1Nc1ccc(Nc2ccccc2OC)nn1 returned ALOX12 inh -6.4%, PLK1 PBD inh -0.8%, VDR inh -0.6% and GCN5L2 inh 1.3%.
`O=S(=O)(Nc1cccc(Cl)c1)c1ccc2oc(=S)[nH]c2c1` gave ALOX12 inh inconclusive, PLK1 PBD inh 33.6µM*, VDR inh inconclusive and GCN5L2 inh -11.0%.
CC(C)(C)c1csc(NC(=O)Cn2cnc3ccccc3c2=O)n1 was read as ALOX12 inh -49.7%, PLK1 PBD inh 13.4µM*, VDR inh inconclusive and GCN5L2 inh -9.2%.
`COc1cc2c(cc1OC)/C(=C/C(=O)c1ccc([N+](=O)[O-])c(C)c1)NCC2` gave ALOX12 inh -21.5%, PLK1 PBD inh 18.9µM*, VDR inh inconclusive and GCN5L2 inh -1.3%.
For CS(=O)(=O)c1ncc(Cl)c(C(=O)N2CCN(c3cccc(Cl)c3)CC2)n1 the results were ALOX12 inh 7.8%, VDR inh inconclusive and GCN5L2 inh -14.7%.
Screening C/C(=N\NC(=O)c1cccc(Br)c1)c1cccs1 returned ALOX12 inh 61.6%.
For CCn1c(-c2ccc(F)cc2)n[nH]c1=S the results were ALOX12 inh inconclusive, PLK1 PBD inh -13.2%, VDR inh 2.5% and GCN5L2 inh 1.2%.
CC1CN(c2nnc(-c3ccccc3)c3ccccc23)CC(C)O1 (stereo unspecified) was read as ALOX12 inh 4.1%, PLK1 PBD inh 21.2µM*, VDR inh -29.6% and GCN5L2 inh -3.9%.
COc1ccc(CCc2nc3nccc(-c4ccsc4)n3n2)cc1OC was read as ALOX12 inh 50.0%.
CCCCc1nn2c(=O)cc(CSCC(=O)Nc3ccccc3C)nc2s1 was read as ALOX12 inh 10.5%.
Cc1ccc(C(=O)O)cc1NC(=S)NC(=O)Cc1ccccc1 was read as ALOX12 inh inconclusive, PLK1 PBD inh -9.0%, VDR inh 15.3% and GCN5L2 inh 0.9%.
`Cn1c(CCC(=O)O)nc2cc(S(=O)(=O)N3CCCCC3)ccc21` gave ALOX12 inh inconclusive, PLK1 PBD inh 26.7µM*, VDR inh inconclusive and GCN5L2 inh -11.5%.
Screening Cc1cc(C(=O)Cn2cnc3c2c(=O)n(C)c(=O)n3C)c(C)n1CC1CCCO1 (stereo unspecified) returned ALOX12 inh 3.6%.
`NC(=O)c1ccccc1NC(=O)CS(=O)(=O)Cc1ccccc1` gave ALOX12 inh -6.0%, PLK1 PBD inh 23.8µM*, VDR inh 10.3% and GCN5L2 inh -2.1%.
Screening COc1ccccc1/C=C/c1nc(C#N)c(NCCCn2ccnc2)o1 returned ALOX12 inh 15.9%.
Screening O=C(CSc1nc2ccccc2c(=O)n1CC1CCCO1)Nc1ccc2[nH]c(=O)[nH]c2c1 (stereo unspecified) returned ALOX12 inh -1.0%.
`Cc1ccc(S(=O)(=O)N/N=C/c2ccccc2O)cc1` gave ALOX12 inh 11.2%, PLK1 PBD inh -5.6%, VDR inh 3.0% and GCN5L2 inh inconclusive.
COc1ccccc1N1CCN(C(=O)CSc2ncnc3scc(-c4ccccc4)c23)CC1 was read as ALOX12 inh -10.3%, PLK1 PBD inh 15µM*, VDR inh inconclusive and GCN5L2 inh 36.7%.
`COC(=O)/C=C/c1ccc2c(c1)S(=O)(=O)N(Cc1ccc(OC)cc1)[C@H]2CC(=O)OC` gave ALOX12 inh -20.5%, PLK1 PBD inh 0.2% and VDR inh -3.8%.
`CCn1nccc1C(=O)NCCC1CCN(C(=O)Nc2ccc(C)cc2)CC1` gave ALOX12 inh 31.0%.
For C/C(CC(C)C)=N\NC(=O)c1ccc(Cl)cc1 the results were ALOX12 inh 30.0%.
`Cc1cc(=O)oc2cc(OCC(=O)NCCC3CCN(Cc4ccccc4)CC3)ccc12` gave ALOX12 inh -24.9%.
COc1cc2nc(Nc3ccc(C)c(Cl)c3)nc(N)c2cc1OC was read as ALOX12 inh 20µM*, PLK1 PBD inh -14.7%, VDR inh 22.6% and GCN5L2 inh -4.9%.
Screening CCOC(=O)c1c(NC(=O)/C=C/C(=O)O)sc(C)c1-c1ccc(F)cc1 returned ALOX12 inh 8.6%, PLK1 PBD inh -14.4%, VDR inh 22.4µM* and GCN5L2 inh -0.8%.
For O=C(O)CN1C(=O)/C(=C/c2ccsc2)SC1=S the results were ALOX12 inh inconclusive, PLK1 PBD inh -3.6%, VDR inh -6.7% and GCN5L2 inh 3.5%.

Assay outcomes (PubChem BioAssay)
